Among the data in the supplement of paper PMC13380429 are morphology score and SARS-CoV-2 infection rate values, retold here.

Test [1] relates to Vero E6 infected with SARS-CoV-2. Kind of test: morphology score (similarity to uninfected cells); higher = more like uninfected cells. The following applies: 24 h.
For test [2] the test system is unchanged. In words: SARS-CoV-2 infection rate relative to infected DMSO; higher = more infection, active = 60 or less. The conditions noted are these: 24 h.

For the compound `CC(=O)Nc1ccc(O)cc1` [paracetamol] (10 µM), in test [1], the morphology score is -0.0685. In test [2], the SARS-CoV-2 infection rate is 103% (inactive).

In test [1], `COCCNC(=O)COc1ccc(OCCNC[C@H](O)COc2ccccc2)cc1` (10 µM) registered a morphology score of 0.0156. Moreover, the SARS-CoV-2 infection rate in test [2] was 102% (inactive).

In the case of `Cn1ccc2cc3c(cc21)CCN3C(=O)Nc1cccnc1` (10 µM), in test [1], the morphology score is 0.204. The SARS-CoV-2 infection rate in test [2] was 99% (inactive).

As to `CN[C@@H](C)[C@H](O)c1ccccc1` [ephedrine] (10 µM), the morphology score in test [1] was -0.038. For the same compound, the SARS-CoV-2 infection rate in test [2] is 106% (inactive).

In turn, `C#Cc1cccc2c1c(C(=O)c1ccc(Cn3c(C)nc4cnccc43)c(F)c1)cn2C(=O)N(C)C` (10 µM) showed a morphology score in test [1] of 0.159. The SARS-CoV-2 infection rate in test [2] is 106% (inactive).

As for `O=C(Oc1ccc([N+](=O)[O-])cc1)N1CCN(Cc2cccc(Oc3ccccc3)c2)CC1` (10 µM), in test [1], the morphology score is 0.162. Also, the SARS-CoV-2 infection rate in test [2] is 95.5% (inactive).

The compound `O=C[C@H](F)[C@@H](O)[C@@H](O)[C@H](O)CO` [2-fluoro-2-deoxy-D-galactose] (10 µM) displayed a morphology score in test [1] of 0.127. Further, the SARS-CoV-2 infection rate in test [2] was 116% (inactive).

For `CSCC[C@H](NC(=O)[C@H](CC(C)C)NC(=O)[C@@H](Cc1c[nH]c2ccccc12)NC(=O)[C@H](Cc1ccccc1)N(C)C(=O)[C@@H](Cc1c[nH]c2ccccc12)NC(=O)[C@@H](N)CCCNC(=N)N)C(N)=O` [antagonist-g] (10 µM), the morphology score in test [1] was -0.124. Moreover, the SARS-CoV-2 infection rate in test [2] was 114% (inactive).

In the case of `O=C(CCCN1CC=C(n2c(=O)[nH]c3ccccc32)CC1)c1ccc(F)cc1` [droperidol] (10 µM), in test [1], the morphology score was found to be 0.0599. The SARS-CoV-2 infection rate in test [2] was 112% (inactive).

On to `O=C(O)[C@H]1O[C@@H](Oc2cc3oc(-c4ccccc4)cc(=O)c3c(O)c2O)[C@H](O)[C@@H](O)[C@@H]1O` [baicalin] (10 µM), for which the morphology score in test [1] was found to be 0.165. The SARS-CoV-2 infection rate in test [2] was 100% (inactive).

Consider `O=C(N[C@@H]1Cc2ccccc2N(C[C@@H](O)CO)C1=O)c1cc2cc(Cl)sc2[nH]1` (10 µM), for which, in test [1], the morphology score is -0.155. In addition, in test [2], the SARS-CoV-2 infection rate is 105% (inactive).

In turn, `Cc1noc(NS(=O)(=O)c2ccc(N)cc2)c1C` [sulfafurazole] (10 µM) yielded a morphology score in test [1] of 0.1. Also, the SARS-CoV-2 infection rate in test [2] was 100% (inactive).

On to `COc1cc(F)c(C(C)C)cc1-c1ccc(C(F)(F)F)cc1CN1C(=O)O[C@H](c2cc(C(F)(F)F)cc(C(F)(F)F)c2)[C@@H]1C` [anacetrapib] (10 µM), for which the morphology score in test [1] worked out at 0.116. Also, the SARS-CoV-2 infection rate in test [2] is 106% (inactive).

Take `CC(=O)Oc1cccc(C(=O)O)c1OC(C)=O` [dipyrocetyl] (10 µM): in test [1], the morphology score worked out at 0.209. Further, the SARS-CoV-2 infection rate in test [2] was 85% (inactive).

Consider `CC1(C)Oc2ccc(C#N)cc2[C@@H](N2CCCC2=O)[C@@H]1O` [levcromakalim] (10 µM), for which, in test [1], the morphology score was 0.221. In test [2], the SARS-CoV-2 infection rate was 97% (inactive).

In turn, `COC(=O)C1=CCCN(C)C1` [arecoline] (10 µM) displayed a morphology score in test [1] of 0.184. Moreover, the SARS-CoV-2 infection rate in test [2] was 100% (inactive).

`O=S1(=O)N[C@H]2CCCN2c2ccccc21` (10 µM) returned a morphology score in test [1] of 0.0127. Further, in test [2], the SARS-CoV-2 infection rate is 104% (inactive).

Regarding `C[C@]12CC[C@@H]3c4ccc(OS(=O)(=O)O)cc4CC[C@H]3[C@@H]1CCC2=O` [estropipate] (10 µM), the morphology score in test [1] was found to be 0.227. For the same compound, the SARS-CoV-2 infection rate in test [2] is 99% (inactive).

In test [1], `c1ccc2c(CCNc3ccc(Nc4ccncc4)cc3)c[nH]c2c1` [serdemetan] (10 µM) came in with a morphology score of 0.933. Further, the SARS-CoV-2 infection rate in test [2] is 37.5% (active).

`COc1ncc(-c2ccc3nccc(-c4ccnnc4)c3c2)cc1NS(=O)(=O)c1ccc(F)cc1F` (0.833333 µM): in test [1], the morphology score was -0.0933. For the same compound, the SARS-CoV-2 infection rate in test [2] is 110% (inactive).

In the case of `O=C(O)CCC(=O)O` [succinic-acid] (10 µM), in test [1], the morphology score is -0.0828. Besides, the SARS-CoV-2 infection rate in test [2] was 106% (inactive).

For `O=c1c2ccccc2[se]n1-c1ccccc1` [ebselen] (10 µM), the morphology score in test [1] turned out to be 0.34. In addition, in test [2], the SARS-CoV-2 infection rate is 84% (inactive).

On to `C=C(C)CN1CC[C@]23c4c5ccc(O)c4O[C@H]2c2[nH]c4ccccc4c2C[C@@]3(O)C1C5` (10 µM), for which the morphology score in test [1] was found to be 0.0617. Besides, in test [2], the SARS-CoV-2 infection rate was 108% (inactive).

`CC(=O)c1c(O)cc(C)oc1=O` [dehydroacetic-acid] (10 µM) yielded a morphology score in test [1] of 0.121. Moreover, the SARS-CoV-2 infection rate in test [2] was 93.5% (inactive).

`COC(=O)[C@H](NC(=O)c1cc(-c2ccccc2)nc2ccccc12)c1ccccc1` (10 µM): the morphology score in test [1] is 0.0787. Besides, the SARS-CoV-2 infection rate in test [2] was 100% (inactive).

Turning to `OC[C@H]1NC[C@@H](O)[C@@H](O)[C@@H]1O` [1-deoxymannojirimycin] (10 µM), the morphology score in test [1] was -0.0915. In test [2], the SARS-CoV-2 infection rate is 102% (inactive).

As to `CCCN[C@@H]1CCc2c(OC)cccc2[C@@H]1C` (10 µM), the morphology score in test [1] came out at 0.0456. In test [2], the SARS-CoV-2 infection rate was 100% (inactive).

With `CC1=C(C(=O)OC(C)C)C(c2cccc([N+](=O)[O-])c2)C(C(=O)OC2CN(C(c3ccccc3)c3ccccc3)C2)=C(N)N1` (stereo not given) [azelnidipine] (10 µM), the morphology score in test [1] turned out to be 0.295. In addition, the SARS-CoV-2 infection rate in test [2] was 71.5% (inactive).

Take `CO[C@H]1/C=C/O[C@@]2(C)Oc3c(C)c(O)c4c(O)c(c(/C=N/N5CCN(C)CC5)c(O)c4c3C2=O)NC(=O)/C(C)=C\C=C\[C@H](C)[C@H](O)[C@@H](C)[C@@H](O)[C@@H](C)[C@H](OC(C)=O)[C@@H]1C` [rifampin] (0.833333 µM): the morphology score in test [1] was -0.0289. In addition, in test [2], the SARS-CoV-2 infection rate was 112% (inactive).

In test [1], `CCN(Cc1ccc(Cl)nc1)/C(=C/[N+](=O)[O-])NC` [nitenpyram] (10 µM) came in with a morphology score of 0.0591. Further, the SARS-CoV-2 infection rate in test [2] was 101% (inactive).

The compound `COc1cc(Nc2ncc3c(n2)-c2ccc(Cl)cc2C(c2c(F)cccc2OC)=NC3)ccc1C(=O)O` [alisertib] (0.833333 µM) registered a morphology score in test [1] of 0.272. In test [2], the SARS-CoV-2 infection rate was 112% (inactive).

On to `CCC(=O)N1CCN(c2ccc(-n3c(=O)ccc4cnc5ccc(-c6cnc7ccccc7c6)cc5c43)cc2C(F)(F)F)CC1` [torin-1] (10 µM), for which the morphology score in test [1] is -0.0739. For the same compound, in test [2], the SARS-CoV-2 infection rate was 107% (inactive).

`C[C@]12C=CC(=O)C=C1CC[C@@H]1[C@@H]2[C@@H](O)C[C@@]2(C)[C@H]1CC[C@]2(O)C(=O)COC(=O)CCC(=O)O` [prednisolone-hemisuccinate] (10 µM) had a morphology score in test [1] of 0.166. Further, the SARS-CoV-2 infection rate in test [2] is 94% (inactive).

In test [1], `CCc1cc(O)c(Oc2ccc(C(N)=O)cc2F)cc1F` (10 µM) displayed a morphology score of 0.0909. In test [2], the SARS-CoV-2 infection rate was 95.5% (inactive).

As for `CCCN(CCc1cccs1)[C@H]1CCc2c(O)cccc2C1` [rotigotine] (10 µM), the morphology score in test [1] was -0.0144. Also, the SARS-CoV-2 infection rate in test [2] was 96.5% (inactive).
